# Reference: ChEMBL document CHEMBL3988442, “University of Dundee, Small-Polar-MMV Screening Library” (2021)
# Out of some 69,000 compounds screened, about 1,000 (1.4%) showed an effect of 50% or more. The sample as a whole holds a higher share of strong results than the screen did.
# System: Leishmania donovani
# Assay: Leishmania intramacrophage assay
# Format: functional, organism-based
# Design: scale not given: in the data most compounds retested in dose-response had high values
compound,measurement,setting,value
COc1ncccc1CN1CC[C@]2(C[C@@H](OCc3ccccn3)CO2)C1.O=C(O)C(F)(F)F.O=C(O)C(F)(F)F.O=C(O)C(F)(F)F,Percent Effect,"30.3 µM, […]",-3.573%
Nc1nnnn1NCc1cccc(Cl)c1Cl,Percent Effect,"30.3 µM, […]",4.224%
O=C(CCc1ccsc1)N1CCCC(n2cncn2)C1 (centres undefined),Percent Effect,30 µM,18.97%
Cc1nccn1C1CCCN(C(=O)c2cccc(OCC(N)=O)c2)C1 (centres undefined),Percent Effect,30 µM,14.8%
COc1nccnc1N1CCC2(CC1)[C@H](O)C[C@@H]2OCCN(C)C,Percent Effect,"30.3 µM, […]",13.35%
c1csc(CCNc2nc(-c3ccncc3)nc3c2CCNCC3)c1,Percent Effect,"30.3 µM, […]",9.747%
c1cc(-c2nc3c(c(NCCn4ccnn4)n2)CCNCC3)ccn1,Percent Effect,"30.3 µM, […]",24.72%
Cl.NC1CCc2nc(-c3ccncc3)nc(Nc3cccc(F)c3)c2C1 (centres undefined),Percent Effect,"30.3 µM, […]",64.39%
Cc1sc2c(C3CCNCC3)nc(Nc3cccc(F)c3)n2c1C.Cl,Percent Effect,"30.3 µM, […]",-10.63%
O=C(Nc1cccc(F)c1)NC1CCN(Cc2ccncc2)CC1,Percent Effect,"30.3 µM, […]",20.9%
CNC(=O)c1cccc(CN2CCC(N(C)Cc3noc(C)n3)C2)c1 (centres undefined),Percent Effect,"30.3 µM, […]",-22.53%
CNc1cc(C2CCCN(S(=O)(=O)c3cn[nH]c3)C2)ccn1 (centres undefined),Percent Effect,"30.3 µM, […]",9.494%
CCN1CCN(C2CCN(Cc3c(C)noc3C)CC2)C1=O,Percent Effect,"30 µM, 30.03 µM",32.64%
CN(C)c1nc(N)nc(CN2CCCC2c2cccs2)n1 (centres undefined),Percent Effect,"30.3 µM, […]",87.57%
Cc1nc(CN2CCCC2c2ccsc2)nc2ccccc12 (centres undefined),Percent Effect,"30 µM, 30.03 µM",47.19%
CCCc1noc(CN2CCCC2c2ccsc2)n1 (centres undefined),Percent Effect,"30 µM, 30.03 µM",16.77%
CN(C)c1nc(N)nc(CN2CCCC(c3ccccc3)CC2)n1 (centres undefined),Percent Effect,"30.3 µM, […]",6.795%
CN(C)c1nc(N)nc(CN2CCCC2c2ccsc2)n1 (centres undefined),Percent Effect,"30.3 µM, […]",83.34%
Cc1cccc(C2CCCN2Cc2nc(N)nc(N(C)C)n2)c1C (centres undefined),Percent Effect,"30.3 µM, […]",37.96%
OC1(CNCCc2csc(-c3cccnc3)n2)CCNC1 (centres undefined),Percent Effect,"30.3 µM, […]",17.55%
CN1CCn2c(-c3cccc(F)c3)cnc2C12CCN(CC1CC1)CC2.O=C(O)C(F)(F)F.O=C(O)C(F)(F)F.O=C(O)C(F)(F)F,Percent Effect,"30.3 µM, […]",7.679%
CCc1cc(=O)[nH]c(-c2ccc(NCCc3ccc(O)cc3)nc2)n1,Percent Effect,"30.3 µM, […]",10.3%
Cc1nc(-c2ccc(NCCc3ccc(O)cc3)nc2)[nH]c(=O)c1C,Percent Effect,"30.3 µM, […]",67.3%
Cc1nc(CCNc2ccc(-c3nc(C)c(C)c(=O)[nH]3)cn2)cs1,Percent Effect,"30.3 µM, […]",-24.43%
CCOCC1c2c(cnn2CC2CC2)CCN1C(=O)c1ccncn1.O=C(O)C(F)(F)F (centres undefined),Percent Effect,"30.3 µM, […]",-17.31%
Cc1c(C(=O)NS(=O)(=O)c2ccc(F)cc2)cnn1CC(C)C,Percent Effect,"30.3 µM, […]",-23.8%
CC(C)N1CCCN(c2nc(-c3cccnc3)nc3c2cnn3C)CC1,Percent Effect,"30.3 µM, […]",93.98%
Cn1ncc2c(N3CCS(=O)(=O)CC3)nc(-c3cccnc3)nc21,Percent Effect,"30.3 µM, […]",31.77%
Cn1ncc2c(N3CCC3)nc(-c3ccncc3)nc21,Percent Effect,"30.3 µM, […]",7.019%
COc1ccccc1-c1csc(NC(=O)N2CCN(C)CC2C)n1 (centres undefined),Percent Effect,"30.3 µM, […]",9.878%
CCc1ccccc1CN1CC[C@@]2(O)CCN(S(=O)(=O)N(C)C)C[C@H]2C1,Percent Effect,"30.3 µM, […]",-14.75%
CCN(C)S(=O)(=O)NCC1CCCN(Cc2ccccc2F)C1 (centres undefined),Percent Effect,"30.3 µM, […]",-11.05%
Nc1ncc(C(=O)N2CCN(c3nccs3)CC2)cc1Cl,Percent Effect,"30.3 µM, […]",-4.984%
O=C(c1cc(Cl)cc(Cl)c1)N1CCN(c2nccs2)CC1,Percent Effect,"30 µM, 30.03 µM",30.43%
O=C(c1ccc(O)c(Cl)c1)N1CCN(c2nccs2)CC1,Percent Effect,"30.3 µM, […]",64.57%
CC(C(N)=O)N(C)Cc1ccccc1C(F)(F)F (centres undefined),Percent Effect,"30.3 µM, […]",-40.32%
CN(Cc1ccccc1F)C(C(N)=O)c1ccccc1 (centres undefined),Percent Effect,"30.3 µM, […]",11.08%
CN(Cc1ccccc1C(F)(F)F)C(C(N)=O)c1ccccc1 (centres undefined),Percent Effect,"30.3 µM, […]",68.32%
Fc1ccccc1Sc1ccccc1CNC1=NCCN1.I,Percent Effect,"30.3 µM, […]",29.36%
Fc1ccc(Sc2ccccc2CNC2=NCCN2)cc1.I,Percent Effect,"30.3 µM, […]",50.51%
I.c1ccc(Sc2ccc3c(c2)OCO3)c(CNC2=NCCN2)c1,Percent Effect,"30.3 µM, […]",21.74%
Cc1nnc([C@@H]2C[C@H]3CN(C(=O)c4sccc4C)C[C@H]3O2)[nH]1,Percent Effect,"30.3 µM, […]",16.44%
CN(Cc1cccnc1)[C@@H]1CN(C(=O)c2ccoc2)[C@@H]2CCCO[C@H]12.O=C(O)C(F)(F)F.O=C(O)C(F)(F)F,Percent Effect,"30.3 µM, […]",-5.312%
CN(Cc1cccnc1)[C@@H]1CN(C(=O)c2ccno2)[C@@H]2CCCO[C@H]12.O=C(O)C(F)(F)F.O=C(O)C(F)(F)F,Percent Effect,"30.3 µM, […]",75.56%
CN(Cc1cccnc1)[C@@H]1CN(C(=O)CC2CC2)[C@@H]2CCCO[C@H]12.O=C(O)C(F)(F)F.O=C(O)C(F)(F)F,Percent Effect,"30.3 µM, […]",-10.3%
Cn1ccnc1-c1noc(NCc2ccc(Cl)cc2)n1,Percent Effect,"30.3 µM, […]",-1.294%
Cc1cc(C)nc(NC(=O)NCCCSc2nncn2C)n1,Percent Effect,"30.3 µM, […]",12.59%
O=C(O)c1c(Cl)ncn1-c1ccccc1,Percent Effect,"30.3 µM, […]",42.23%
O=C(O)c1c(Cl)ncn1-c1cccc2ccccc12,Percent Effect,"30.3 µM, […]",32.69%
Cc1ccccc1-n1cnc(Cl)c1C(=O)O,Percent Effect,"30.3 µM, […]",51.36%
CN(C)C1CCC2(CCN(Cc3nccn3C)CC2)c2ccccc21.O=C(O)C(F)(F)F.O=C(O)C(F)(F)F (centres undefined),Percent Effect,"30.3 µM, […]",15.24%
c1cncc(CN2CCC(NCCc3ccc4c(c3)OCO4)CC2)c1,Percent Effect,"30.3 µM, […]",21.95%
COc1cccc(-c2cc(C(=O)NCCCn3nc(C)cc3C)[nH]n2)c1,Percent Effect,"30.3 µM, […]",35.19%
COc1cccc(-c2cc(C(=O)NCCCn3cnnc3)[nH]n2)c1,Percent Effect,"30.3 µM, […]",50.06%
COc1cccc(-c2cc(C(=O)NCCCC(F)(F)F)[nH]n2)c1,Percent Effect,"30.3 µM, […]",24.25%
Cc1cc(C)c2c(c1)C(CC(=O)O)C(=O)N2 (centres undefined),Percent Effect,"30.3 µM, […]",12.49%
Cc1ccc2nc(C)c(C)c(C(=O)NCCCn3ccnn3)c2c1,Percent Effect,"30.3 µM, […]",16%
CC(C)(C)c1n[nH]c(C2CN(Cc3nnc(C4CC4)o3)CCO2)n1 (centres undefined),Percent Effect,30 µM,6.806%
Cc1cc(C(=O)N2C[C@@H](CN(C)CCN(C)C)[C@@H](CO)C2)nc(C)n1,Percent Effect,"30.3 µM, […]",0.2814%
COc1ccc2cc(C(=O)N3CCCCC3CC(N)=O)[nH]c2c1 (centres undefined),Percent Effect,"30 µM, 30.03 µM",4.026%
NC(=O)CN1CCC(NC(=O)Nc2nccs2)CC1,Percent Effect,"30 µM, 30.03 µM",-0.9986%
CC(CNCc1ccncc1)Oc1ccccn1.Cl (centres undefined),Percent Effect,"30 µM, 30.03 µM",6.303%
Cc1c(C)n(CC(O)CN2CCN(CCO)CC2)c2c(Cl)cccc12.Cl (centres undefined),Percent Effect,"30.3 µM, […]",50.22%
Cc1c(C)n(CC(O)CN2CCOCC2)c2c(Cl)cccc12.Cl (centres undefined),Percent Effect,"30.3 µM, […]",-3.857%
Cc1c(C)n(CC(O)CN2CCCCCC2)c2c(Cl)cccc12 (centres undefined),Percent Effect,"30.3 µM, […]",-13.19%
O=C(C1CCOCC1)N1CC[C@H](O)[C@@H]1Cc1cccnc1,Percent Effect,"30.3 µM, […]",25.33%
Cc1noc(C)c1CN(C)c1ncnc2onc(C)c12,Percent Effect,"30.3 µM, […]",-10.33%
O=C(c1cscn1)N1C[C@H](OCc2cccnc2)[C@H]2COC[C@H]21,Percent Effect,"30.3 µM, […]",-0.3632%
COc1cccc(C(C(=O)O)N2CCC(Cn3cccn3)CC2)c1OC (centres undefined),Percent Effect,"30.3 µM, […]",3.274%
COc1c(Cl)cccc1NCc1csc(C)n1,Percent Effect,"30.3 µM, […]",-4.371%
COc1c(Cl)cccc1NCc1csc(NC(C)=O)n1,Percent Effect,"30.3 µM, […]",71.24%
CNc1nc(CNC(=O)Nc2cccc(Cl)c2OC)cs1,Percent Effect,30 µM,28.86%
CCc1ccc(C(=O)N2CCCC2c2c(C)nn(C)c2OC)o1 (centres undefined),Percent Effect,"30.3 µM, […]",16.94%
O=C(c1ccccn1)N1C[C@@H]2CC[C@H](C1)N(C(=O)Cc1cccs1)C2,Percent Effect,"30.3 µM, […]",-16.24%
COc1ccc(-c2ccnc3nc(N4CCCC4)[nH]c(=O)c23)cc1OC,Percent Effect,"30.3 µM, […]",26.43%
COc1ccccc1-c1ccnc2nc(N3CCCCC3)[nH]c(=O)c12,Percent Effect,"30.3 µM, […]",64.29%
COc1ccc(-c2ccnc3nc(N4CCCCC4)[nH]c(=O)c23)cc1,Percent Effect,"30.3 µM, […]",8.173%
CCCN1CCCC1Cn1nc(C)cc1C (centres undefined),Percent Effect,30 µM,21.44%
O=S(=O)(c1ccccc1Br)N1CCC2(CC1)OCCS2,Percent Effect,"30.3 µM, […]",-12.48%
CCCN1CCN(CC(O)c2ccc(OC(F)(F)F)cc2)CC1 (centres undefined),Percent Effect,"30.3 µM, […]",27.81%
OCCN1CCN(CC(O)c2ccc(OC(F)(F)F)cc2)CC1 (centres undefined),Percent Effect,"30.3 µM, […]",19.69%
COCCN1CCN(CC(O)c2ccc(OC(F)(F)F)cc2)CC1 (centres undefined),Percent Effect,"30.3 µM, […]",52.28%
Cc1nc(CCN(C)C(=O)CN2CCCCCC2)no1,Percent Effect,"30.3 µM, […]",28.54%
CC(C)(C)NC(=O)NC(=O)CNc1c(F)cccc1N1CCCC1,Percent Effect,"30.3 µM, […]",14.38%
CCCn1nc2c(cc1=O)CN(c1ncnc3ccsc13)CC2,Percent Effect,"30.3 µM, […]",56.14%
CCn1nc2c(cc1=O)CN(c1ncnc3ccsc13)CC2,Percent Effect,"30.3 µM, […]",42.12%
Cn1nc2c(cc1=O)CN(c1ncnc3ccsc13)CC2,Percent Effect,"30.3 µM, […]",15.92%
Cc1nc([C@@H]2C[C@@H]3CCN(C(=O)c4ccnnc4)C[C@H]3O2)sc1C,Percent Effect,"30 µM, 30.03 µM",6.612%
CCN1C[C@H]2CCN(C(=O)NC3CCCC3)CC[C@H]2S1(=O)=O,Percent Effect,"30 µM, 30.03 µM",-4.578%
CNC(=O)C1Cn2ccnc2C2(CCN(Cc3cccc(C)n3)CC2)O1.O=C(O)C(F)(F)F (centres undefined),Percent Effect,"30 µM, 30.03 µM",-9.841%
NCC1CCCN(c2nc(-c3ccccc3)nc3c2CCNCC3)C1 (centres undefined),Percent Effect,"30.3 µM, […]",17.41%
N#CC1CCCN(c2nc(-c3ccccc3)nc3c2CCNCC3)C1 (centres undefined),Percent Effect,"30 µM, 30.03 µM",83.36%
NCC1CN(c2nc(-c3ccccc3)nc3c2CCNCC3)CCO1 (centres undefined),Percent Effect,"30 µM, 30.03 µM",6.18%
CCOCCCNC(=O)c1cc(Br)c2c(c1)OCCO2,Percent Effect,"30.3 µM, […]",32.12%
CCC(C)(C)NC(=O)Cn1nc(C)nc1-c1ccccc1,Percent Effect,"30.3 µM, […]",-5.337%
CC1(C)CNC(=O)c2nc(CCN3CCC(O)CC3)[nH]c2C1,Percent Effect,"30.3 µM, […]",-12%
O=C1[C@@H]2CN(Cc3cc4ccccc4o3)C[C@]2(C(=O)O)CN1CC1CC1,Percent Effect,"30.3 µM, […]",10.9%
CSCC[C@H](NC(C)=O)c1nc(CCc2ccccc2)n[nH]1,Percent Effect,"30.3 µM, […]",10.23%
NC(=O)c1ccccc1NC(=O)CCN1CCN(CCO)CC1,Percent Effect,"30.3 µM, […]",10.76%
